# Measurements from the supplement of paper PMC10849652.
# The full data set covers some 8,800 targets. This sample favours those with a hit. About 0.5% of all pairs of compound and target were hits. Unmarked numbers belong to inactive results.
# Compound: Cc1ncc(-c2ccnc(Nc3ccc(S(C)(=O)=O)cc3)n2)n1C(C)C
# Test: log2 fold change, soluble protein after heating vs DMSO (PISA); higher = thermal stabilisation; K562 lysate, 10 uM; active = over 0.2 and 3.5 SD of the protein, either way, in both replicates (recomputed)
# Summary of the method: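 Values give the log-two fold change in thermal stability against solvent controls, from duplicates. Crude K562 extract at 1 mg/mL protein, made by dounce homogenisation in PBS pH 7.4 with 1 mM MgCl2, was treated with 10 μM compound for 30 min. After 3 min heating across 48°C-58°C, aliquots were pooled, adjusted to 0.5% NP-40 at 4°C and centrifuged at 21,000xg for 90 min. The supernatant was measured by TMTpro 16plex LC-MS/MS with channel sums equalised.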
# Chain of UniProt P08758 (P08758 whole entry, looked up): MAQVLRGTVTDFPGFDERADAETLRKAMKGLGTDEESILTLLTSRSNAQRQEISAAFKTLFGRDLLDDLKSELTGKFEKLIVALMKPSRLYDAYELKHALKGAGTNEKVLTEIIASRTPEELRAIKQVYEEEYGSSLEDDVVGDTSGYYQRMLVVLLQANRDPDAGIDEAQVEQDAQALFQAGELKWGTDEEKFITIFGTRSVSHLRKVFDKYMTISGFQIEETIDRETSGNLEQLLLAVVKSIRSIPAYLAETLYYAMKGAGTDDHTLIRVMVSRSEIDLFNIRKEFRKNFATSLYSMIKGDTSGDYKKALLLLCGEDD
# Chain of UniProt Q9BXX2 (Q9BXX2 whole entry, looked up): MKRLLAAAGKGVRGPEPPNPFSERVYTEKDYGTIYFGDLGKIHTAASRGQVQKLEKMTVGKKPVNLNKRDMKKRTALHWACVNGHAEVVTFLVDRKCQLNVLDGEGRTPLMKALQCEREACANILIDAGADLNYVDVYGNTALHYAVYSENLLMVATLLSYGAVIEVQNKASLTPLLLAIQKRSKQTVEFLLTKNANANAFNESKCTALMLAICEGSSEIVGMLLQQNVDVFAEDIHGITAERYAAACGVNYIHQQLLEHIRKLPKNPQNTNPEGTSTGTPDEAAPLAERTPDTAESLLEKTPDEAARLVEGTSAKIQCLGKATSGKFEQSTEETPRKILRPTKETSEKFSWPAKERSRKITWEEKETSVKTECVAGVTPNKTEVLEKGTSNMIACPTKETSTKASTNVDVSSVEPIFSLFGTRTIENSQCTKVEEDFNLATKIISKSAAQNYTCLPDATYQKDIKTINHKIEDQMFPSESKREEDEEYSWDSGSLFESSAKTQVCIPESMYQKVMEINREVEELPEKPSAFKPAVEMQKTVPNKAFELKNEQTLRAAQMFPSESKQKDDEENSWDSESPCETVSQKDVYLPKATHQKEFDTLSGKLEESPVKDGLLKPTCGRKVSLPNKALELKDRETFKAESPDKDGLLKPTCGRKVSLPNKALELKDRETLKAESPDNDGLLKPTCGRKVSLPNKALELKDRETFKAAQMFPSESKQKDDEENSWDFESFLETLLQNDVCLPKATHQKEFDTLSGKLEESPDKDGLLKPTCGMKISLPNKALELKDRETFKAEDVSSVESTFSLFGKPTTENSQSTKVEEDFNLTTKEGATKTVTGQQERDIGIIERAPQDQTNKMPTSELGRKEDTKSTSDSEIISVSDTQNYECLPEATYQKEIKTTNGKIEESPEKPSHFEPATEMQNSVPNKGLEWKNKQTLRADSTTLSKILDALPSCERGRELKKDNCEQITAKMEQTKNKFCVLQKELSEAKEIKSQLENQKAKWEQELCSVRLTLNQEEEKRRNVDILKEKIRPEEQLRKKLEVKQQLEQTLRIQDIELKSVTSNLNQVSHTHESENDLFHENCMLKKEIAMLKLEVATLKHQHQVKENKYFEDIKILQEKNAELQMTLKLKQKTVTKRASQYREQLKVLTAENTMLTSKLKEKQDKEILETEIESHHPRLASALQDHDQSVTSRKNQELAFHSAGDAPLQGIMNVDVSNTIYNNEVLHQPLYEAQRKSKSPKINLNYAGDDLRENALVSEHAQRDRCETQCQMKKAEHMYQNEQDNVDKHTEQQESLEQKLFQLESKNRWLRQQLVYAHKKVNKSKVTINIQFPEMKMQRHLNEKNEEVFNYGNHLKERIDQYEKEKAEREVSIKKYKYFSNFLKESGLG
# Chain of UniProt P53396 (P53396 whole entry, looked up): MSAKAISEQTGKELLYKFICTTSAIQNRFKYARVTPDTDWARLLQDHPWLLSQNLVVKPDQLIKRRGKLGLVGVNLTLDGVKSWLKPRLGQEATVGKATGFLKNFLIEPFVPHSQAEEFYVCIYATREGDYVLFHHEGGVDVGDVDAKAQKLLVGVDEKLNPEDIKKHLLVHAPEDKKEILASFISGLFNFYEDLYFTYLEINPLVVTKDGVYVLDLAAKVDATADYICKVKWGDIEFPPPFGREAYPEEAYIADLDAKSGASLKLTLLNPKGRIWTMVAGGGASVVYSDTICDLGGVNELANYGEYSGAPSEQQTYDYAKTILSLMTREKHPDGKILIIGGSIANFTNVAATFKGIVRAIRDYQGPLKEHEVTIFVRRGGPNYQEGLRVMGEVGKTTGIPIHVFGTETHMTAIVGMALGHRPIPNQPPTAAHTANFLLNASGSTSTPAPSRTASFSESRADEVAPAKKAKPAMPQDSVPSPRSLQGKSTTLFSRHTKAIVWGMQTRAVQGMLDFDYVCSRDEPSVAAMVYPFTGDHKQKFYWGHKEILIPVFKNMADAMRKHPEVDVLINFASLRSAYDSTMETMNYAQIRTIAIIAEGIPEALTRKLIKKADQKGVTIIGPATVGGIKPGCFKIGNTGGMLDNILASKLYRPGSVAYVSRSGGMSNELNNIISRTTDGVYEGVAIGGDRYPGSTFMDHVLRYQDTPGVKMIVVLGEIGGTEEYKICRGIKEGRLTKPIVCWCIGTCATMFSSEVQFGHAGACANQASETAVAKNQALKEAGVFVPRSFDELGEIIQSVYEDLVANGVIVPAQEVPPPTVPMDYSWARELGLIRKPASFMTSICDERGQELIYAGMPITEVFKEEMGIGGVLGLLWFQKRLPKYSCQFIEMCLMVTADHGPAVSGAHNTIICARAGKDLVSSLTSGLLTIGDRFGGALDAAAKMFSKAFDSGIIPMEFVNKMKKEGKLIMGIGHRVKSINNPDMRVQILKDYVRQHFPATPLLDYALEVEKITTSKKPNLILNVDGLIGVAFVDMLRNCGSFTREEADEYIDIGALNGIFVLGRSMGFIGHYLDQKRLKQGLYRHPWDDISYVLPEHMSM
# Chain of UniProt Q6AI12 (Q6AI12 whole entry, looked up): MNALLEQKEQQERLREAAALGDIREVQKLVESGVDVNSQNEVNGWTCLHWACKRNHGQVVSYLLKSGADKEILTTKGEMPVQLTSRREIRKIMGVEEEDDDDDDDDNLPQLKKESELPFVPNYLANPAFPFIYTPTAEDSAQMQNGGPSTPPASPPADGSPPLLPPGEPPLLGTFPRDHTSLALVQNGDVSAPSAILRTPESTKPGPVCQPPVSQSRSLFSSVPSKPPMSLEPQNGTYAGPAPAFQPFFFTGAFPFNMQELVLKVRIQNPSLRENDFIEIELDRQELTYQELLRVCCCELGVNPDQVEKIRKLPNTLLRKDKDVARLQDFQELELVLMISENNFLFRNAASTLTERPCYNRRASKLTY
# Chain of UniProt P00519 (P00519 whole entry, looked up): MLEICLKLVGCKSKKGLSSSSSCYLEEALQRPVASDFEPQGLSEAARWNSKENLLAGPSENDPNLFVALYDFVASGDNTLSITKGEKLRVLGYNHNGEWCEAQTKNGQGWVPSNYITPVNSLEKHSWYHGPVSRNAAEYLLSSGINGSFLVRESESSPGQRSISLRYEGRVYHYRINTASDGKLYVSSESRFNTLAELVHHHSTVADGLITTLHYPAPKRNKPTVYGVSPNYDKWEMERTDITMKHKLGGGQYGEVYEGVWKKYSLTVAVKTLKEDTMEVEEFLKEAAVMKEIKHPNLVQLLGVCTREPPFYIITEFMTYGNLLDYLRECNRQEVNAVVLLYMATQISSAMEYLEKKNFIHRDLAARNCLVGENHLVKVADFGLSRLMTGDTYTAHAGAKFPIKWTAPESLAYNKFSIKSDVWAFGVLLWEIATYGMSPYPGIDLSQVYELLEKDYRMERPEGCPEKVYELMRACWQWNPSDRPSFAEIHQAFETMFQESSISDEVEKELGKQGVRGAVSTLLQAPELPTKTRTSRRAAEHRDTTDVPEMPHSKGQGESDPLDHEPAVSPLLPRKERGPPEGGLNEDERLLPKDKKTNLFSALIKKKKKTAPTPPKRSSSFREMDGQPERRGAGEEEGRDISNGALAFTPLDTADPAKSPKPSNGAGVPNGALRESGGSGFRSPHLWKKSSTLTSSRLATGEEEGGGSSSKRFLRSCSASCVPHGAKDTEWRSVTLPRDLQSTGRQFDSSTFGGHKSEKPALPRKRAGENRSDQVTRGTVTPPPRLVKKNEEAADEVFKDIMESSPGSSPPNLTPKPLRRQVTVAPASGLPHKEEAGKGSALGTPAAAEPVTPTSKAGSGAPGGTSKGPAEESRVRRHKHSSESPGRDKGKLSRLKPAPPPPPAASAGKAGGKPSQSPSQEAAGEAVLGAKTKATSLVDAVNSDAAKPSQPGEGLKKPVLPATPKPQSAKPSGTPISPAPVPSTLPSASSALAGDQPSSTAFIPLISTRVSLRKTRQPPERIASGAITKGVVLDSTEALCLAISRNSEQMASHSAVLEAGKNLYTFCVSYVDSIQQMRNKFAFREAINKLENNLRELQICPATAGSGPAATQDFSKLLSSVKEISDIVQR
# Chain of UniProt P14621 (P14621 whole entry, looked up): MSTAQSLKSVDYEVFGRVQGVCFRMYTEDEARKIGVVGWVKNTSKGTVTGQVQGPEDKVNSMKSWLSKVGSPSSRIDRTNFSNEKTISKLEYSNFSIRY
# Chain of UniProt Q9NXR5 (Q9NXR5 whole entry, looked up): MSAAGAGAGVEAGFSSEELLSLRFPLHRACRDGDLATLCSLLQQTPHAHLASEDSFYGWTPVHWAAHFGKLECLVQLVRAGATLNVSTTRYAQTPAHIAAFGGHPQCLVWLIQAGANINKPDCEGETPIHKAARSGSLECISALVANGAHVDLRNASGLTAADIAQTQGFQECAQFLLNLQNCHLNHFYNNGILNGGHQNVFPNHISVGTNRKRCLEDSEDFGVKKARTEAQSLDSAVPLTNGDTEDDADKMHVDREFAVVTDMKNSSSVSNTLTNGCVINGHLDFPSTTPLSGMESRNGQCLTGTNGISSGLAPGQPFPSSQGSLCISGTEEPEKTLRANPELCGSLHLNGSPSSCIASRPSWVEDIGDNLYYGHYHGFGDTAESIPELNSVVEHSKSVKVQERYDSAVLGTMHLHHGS
# Chain of UniProt Q9P1F3 (Q9P1F3 whole entry, looked up): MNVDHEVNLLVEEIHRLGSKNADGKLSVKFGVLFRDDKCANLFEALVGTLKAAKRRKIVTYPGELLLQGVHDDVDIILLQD
row,Target,log2 fold change
1,ACIN1 (UniProt E7EQT4),0.006
2,ANKRD40 (UniProt Q6AI12),0.071
3,ABRACL (UniProt Q9P1F3),-0.042
4,ANKRD10 (UniProt Q9NXR5),0.021
5,ACVR1 (UniProt Q04771),0.476
6,ALKBH1 (UniProt Q13686),-0.052
7,ANXA2 (UniProt H0YL33),0.074
8,"ACAT1, A0A5F9ZHJ0",0.024
9,AGPAT2 (UniProt O15120),-0.037
10,ALG13 isoform 2 (UniProt Q9NP73),-0.066
11,ADAM17 (UniProt P78536),0.021
12,"ADK, A0A5F9ZH76",0.065
13,ARHGEF2 (UniProt V9GYF0),-0.113
14,ACYP2 (UniProt P14621),0.097
15,AGGF1 (UniProt Q8N302),0.087
16,ACLY isoform 2 (UniProt P53396),0.191
17,ANKRD44 isoform 2 (UniProt Q8N8A2),-0.216
18,ANKRD30B (UniProt Q9BXX2),0.072
19,AP3D1 isoform 2 (UniProt O14617),0.376
20,ANXA5 (UniProt P08758),-0.067
21,ANXA13 isoform 2 (UniProt P27216),-0.079
22,ABL1 isoform 2 (UniProt P00519),0.019
23,ALKBH7 (UniProt Q9BT30),-0.452
24,ARMCX5 (UniProt Q6P1M9),0.037
